6 compounds from PubChem BioAssay AID1572 (National Center for Advancing Translational Sciences (NCATS), 2009) can be followed below.

Records with an inconclusive call do not appear. Calls of active or inactive are those of the source. Calls follow the shape of the dose curve; as a rule, active = well fitted curve in either direction with a large enough effect; inconclusive = small, poorly fitted or top-dose-only effect; inactive = flat fitted curve, though single readings scatter.

The assay is described as follows: Total Fluorescence Confirmation Counterscreen for Inhibitors of the Interaction of Thyroid Hormone Receptor and Steroid Receptor Coregulator 2. The following applies: Texas Red total fluorescence, TRbeta/SRC2 FP artifact counterscreen; series mostly up to 92.2 µM; total fluorescence change, both ways: at the top concentration. An excerpt: NIH Molecular Libraries Probe Production Network [MLPCN] NIH Chemical Genomics Center [NCGC] MLPCN Grant: DK058080 Assay Provider: R. Kip Guy, St. Jude Children's Research Hospital NCGC Assay Overview: Thyroid receptor (TR) regulates many homeostatic processes including basal metabolism, cardiovascular function, body weight, and lipid trafficking. TR modulators are potential therapeutics for obesity and hyperlipidemias but current thyroid analogs have undesirable side effects, particularly cardiac stimulation. To identify inhibitors that specifically prevent the interaction of TR with the steroid receptor coregulator 2 (SRC2), a fluorescence polarization assay was screened. This assay detects interaction of the ligand-binding domain of human TRbeta with a Texas Red labeled SRC2 peptide, corresponding to a 20 amino acid region of the nuclear receptor interaction domain (Arnold et al., 2006). Total fluorescence (555 nm excitation and 632 nm emission) was measured to identify potential fluorescent and light absorbing compounds. Such compounds may be artifacts that interfere with the fluorescence polarization assay. This assay is a confirmation assay for AID 1479. Arnold, L. A.; Estebanez-Perpina, E.; Togashi, M.; Shelat, A.; Ocasio, C. A.; McReynolds, A. C.; Nguyen, P.; Baxter, J. D.; Fletterick, R. J.; Webb, P.; Guy, R. K. A high-throughput screening method to identify small molecule inhibitors of thyroid hormone receptor coactivator binding. Sci STKE 2006, p 13.
NCGC Assay Protocol Summary: For screening, 5 uL/well 0.6 uM TRbeta and 20 nM SRC2 Texas Red in protein buffer (20mM Tris hydrochloride, 100mM NaCl, 10% glycerol, 1mM EDTA, 0.01% NP-40, 1mM DTT, 1uM T3 and 5% DMSO) was dispensed into black solid 1536-well plates (Grenier) using a solenoid-based dispenser. Following transfer of 23 nL compound or DMSO vehicle by a pin tool, the plates were centrifuged 15 s at 1000 RPM and incubated 5 hr at ambient temperature. The plates were read by an Envision (Perkin Elmer) to detect fluorescence polarization of SRC2 Texas Red (555 nm excitation and 632 nm emission). Data were normalized to unbound (all components except TRbeta) and bound SRC2 Texas Red controls. Total fluorescence (TF) was calculated as follows: TF = S + 2P where S and P are fluorescence readings in the parallel and perpendicular channels, respectively. In this assay, we provide % activity data for each concentration as well as potencies for the active compounds.
(A counterscreen serves to expose hits that act by an unwanted route or on another target.)
Turning to `CCCCCn1c(N)c(C(=O)NCc2cccs2)c2nc3ccccc3nc21`, the “total fluorescence change, both ways” value was 6.05% (inactive). The same measure, in the same setting: the result for `CN1CC[C@@]2(C)c3cc(O)ccc3N(C)C2O1` (stereo partly specified) reads 1.51% [at 184 µM] (inactive).

Take `O=C(O)CC1OCC=C2CN3CCC45C6=CC(=O)C(=O)C([N+](=O)[O-])=C6NC4C1C2CC35` (stereo unspecified): the outcome was inactive. Consider `CCn1nc(-c2cccs2)nc2c(=O)n(C)c(=O)nc1-2`, for which the “total fluorescence change, both ways” value was -0.774% (inactive). On to `COP(=S)(OC)Oc1ccc([N+](=O)[O-])cc1`, for which the “total fluorescence change, both ways” value was 8.92% [at 184 µM] (inactive). The same measure, in the same setting: the result for `Cc1[nH]n(-c2ccccc2)c(=O)c1C(c1ccc([N+](=O)[O-])cc1)c1c(C)[nH]n(-c2ccccc2)c1=O` reads -23.2% (inactive).
